For some of these results: Entries with a potency or affinity are not part of this list.
Tests used:
Design in all cases: scale not given: direction of the effect not stated beside the values
[1] = molecular target: Protein translocase subunit SecA (Escherichia coli (strain K12)) (UniProt P10408); experiment: Assay to Identify E. coli SecA ATPase Inhibitors; format: functional; settings: 30 µM
[2] = molecular target: T1, Ubiquitin-activating enzyme e1, putative (Leishmania donovani (strain BPK282A1)) (UniProt E9BSI1); experiment: Leishmania donovani Ubiquitin Activating Enzyme (LdE1); format: functional; settings: 30 µM
T1 sequence (whole entry): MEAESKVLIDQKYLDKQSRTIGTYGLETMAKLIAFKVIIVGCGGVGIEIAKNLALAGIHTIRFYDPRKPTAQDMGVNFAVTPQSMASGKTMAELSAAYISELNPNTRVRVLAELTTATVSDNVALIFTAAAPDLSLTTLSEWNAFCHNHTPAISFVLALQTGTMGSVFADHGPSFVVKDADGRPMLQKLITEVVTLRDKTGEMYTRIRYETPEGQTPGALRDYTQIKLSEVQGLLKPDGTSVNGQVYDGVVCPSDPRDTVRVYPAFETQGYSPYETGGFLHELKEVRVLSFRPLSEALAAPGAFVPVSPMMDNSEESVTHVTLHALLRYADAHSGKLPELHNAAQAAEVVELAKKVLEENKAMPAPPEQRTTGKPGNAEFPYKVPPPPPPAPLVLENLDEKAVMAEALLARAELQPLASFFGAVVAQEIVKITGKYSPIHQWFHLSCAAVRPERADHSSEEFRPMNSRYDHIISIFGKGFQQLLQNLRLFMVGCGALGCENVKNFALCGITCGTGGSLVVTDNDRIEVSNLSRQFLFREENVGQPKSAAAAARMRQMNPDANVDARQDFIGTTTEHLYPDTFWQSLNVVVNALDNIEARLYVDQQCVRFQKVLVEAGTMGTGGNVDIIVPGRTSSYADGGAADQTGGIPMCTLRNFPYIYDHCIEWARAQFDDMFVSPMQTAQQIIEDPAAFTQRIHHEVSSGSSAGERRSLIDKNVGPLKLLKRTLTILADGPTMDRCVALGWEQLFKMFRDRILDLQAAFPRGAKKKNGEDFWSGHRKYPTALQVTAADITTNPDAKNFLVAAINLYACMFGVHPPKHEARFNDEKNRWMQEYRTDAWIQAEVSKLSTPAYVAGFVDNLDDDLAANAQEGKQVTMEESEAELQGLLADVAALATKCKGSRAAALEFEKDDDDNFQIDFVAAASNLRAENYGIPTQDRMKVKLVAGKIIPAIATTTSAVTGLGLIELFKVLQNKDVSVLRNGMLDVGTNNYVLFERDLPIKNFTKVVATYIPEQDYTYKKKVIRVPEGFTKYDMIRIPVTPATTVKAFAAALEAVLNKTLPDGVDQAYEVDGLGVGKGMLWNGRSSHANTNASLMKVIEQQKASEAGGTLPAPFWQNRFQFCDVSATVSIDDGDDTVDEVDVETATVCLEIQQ

[3] = molecular target: AMP-activated protein kinase, AMPK (Homo sapiens) (UniProt P54646+O43741+P54619+Q9UGJ0+Q9Y478+Q13131+Q9UGI9); experiment: AMP-dependent Kinase enzyme assay. An in vitro enzyme assay that detects ADP turnover that is directly proportional to AMPK activity. This uses naive AMPK that is activated during the assay with MK-8722; format: functional; settings: 30 µM
[4] = molecular target: Sialic acid-binding Ig-like lectin 9 (Homo sapiens) (UniProt Q9Y336); experiment: Hs-Siglec9 ALPHAscreen SOP 20170721; settings: 10 µM
Trypanosoma cruzi = experiment: Trypanosoma cruzi phosphomannomutase and mannose-1-phosphate guanylyltransferase assay; format: functional; settings: 10 µM
[5] = molecular target: T2, Arginase-2, mitochondrial (Homo sapiens) (UniProt P78540); experiment: in vitro enzyme assay to detect the production of urea directly proportional to the activity of Arginase II; format: functional; settings: 33.3 µM; further: in the data most compounds retested in dose-response had high values
T2 sequence (whole entry): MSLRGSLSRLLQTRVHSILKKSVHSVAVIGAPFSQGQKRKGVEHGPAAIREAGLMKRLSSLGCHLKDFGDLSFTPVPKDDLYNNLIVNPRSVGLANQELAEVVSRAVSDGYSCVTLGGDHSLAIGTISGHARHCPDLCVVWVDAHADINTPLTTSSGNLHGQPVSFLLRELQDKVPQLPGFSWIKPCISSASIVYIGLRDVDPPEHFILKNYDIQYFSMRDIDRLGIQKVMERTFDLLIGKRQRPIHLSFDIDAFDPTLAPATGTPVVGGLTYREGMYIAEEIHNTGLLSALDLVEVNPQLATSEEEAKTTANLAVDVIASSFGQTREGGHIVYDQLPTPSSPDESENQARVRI

[6] = molecular target: T3, Proteasome subunit beta (Trypanosoma cruzi) (UniProt O96673); experiment: Trypanosoma cruzi proteasome chymotrypsin-like activity (TcProtChymo) assay.; further: in the data most compounds retested in dose-response had high values; format: functional; settings: 9.37 µM
T3 sequence (whole entry): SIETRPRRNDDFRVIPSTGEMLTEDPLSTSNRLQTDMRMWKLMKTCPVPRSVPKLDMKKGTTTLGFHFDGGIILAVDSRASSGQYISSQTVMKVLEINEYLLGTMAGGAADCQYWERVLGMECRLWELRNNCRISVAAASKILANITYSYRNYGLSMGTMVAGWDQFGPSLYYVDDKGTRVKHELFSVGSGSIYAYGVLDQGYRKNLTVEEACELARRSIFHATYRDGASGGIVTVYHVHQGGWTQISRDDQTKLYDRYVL

Homo sapiens = species on record: Homo sapiens; experiment: To identify inhibition of the IFN signalling (Jak-Stat) pathway via expression of an eGFP reporter gene under the control of an IFN-stimulated response element (ISRE) containing MxA promoter.; format: functional; settings: 30 µM
[7] = molecular target: T4, Tyrosyl-tRNA synthetase, putative (Trypanosoma cruzi (strain CL Brener)) (UniProt Q4DSP6); experiment: Trypanosoma cruzi tyrosyl tRNA synthetase (TcYRS) _High Tyrosine SOP; format: functional; settings: 30 µM; further: in the data most compounds retested in dose-response had high values
T4 sequence (whole entry): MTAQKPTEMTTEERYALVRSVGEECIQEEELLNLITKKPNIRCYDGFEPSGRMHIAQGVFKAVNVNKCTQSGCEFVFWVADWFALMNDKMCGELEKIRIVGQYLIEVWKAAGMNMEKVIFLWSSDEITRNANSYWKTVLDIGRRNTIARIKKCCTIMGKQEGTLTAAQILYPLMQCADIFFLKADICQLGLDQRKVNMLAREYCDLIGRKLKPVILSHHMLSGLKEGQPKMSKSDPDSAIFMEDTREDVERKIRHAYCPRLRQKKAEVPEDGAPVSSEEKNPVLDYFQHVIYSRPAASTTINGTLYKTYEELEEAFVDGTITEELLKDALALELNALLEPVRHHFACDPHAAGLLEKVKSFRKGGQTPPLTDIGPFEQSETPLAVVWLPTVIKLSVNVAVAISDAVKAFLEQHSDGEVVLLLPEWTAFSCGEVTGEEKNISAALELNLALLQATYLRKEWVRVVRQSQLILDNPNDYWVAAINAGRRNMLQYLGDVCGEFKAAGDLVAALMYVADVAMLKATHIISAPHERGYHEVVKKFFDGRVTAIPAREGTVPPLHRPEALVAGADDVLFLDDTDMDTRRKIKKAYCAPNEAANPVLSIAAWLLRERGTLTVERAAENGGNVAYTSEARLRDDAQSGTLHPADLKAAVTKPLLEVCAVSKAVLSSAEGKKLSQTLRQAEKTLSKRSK

[8] = molecular target: T4, Tyrosyl-tRNA synthetase, putative (Trypanosoma cruzi (strain CL Brener)); experiment: Trypanosoma cruzi tyrosyl tRNA synthetase (TcYRS) SOP; format: functional; settings: 30 µM
[9] = molecular target: Chromo domain-containing protein 1 (Saccharomyces cerevisiae (strain ATCC 204508 / S288c) (Baker's yeast)) (UniProt P32657); experiment: ScCHD-1 Enzyme Inhibition Assay; format: functional; settings: 30 µM; further: in the data most compounds retested in dose-response had high values
Sequence of Chromo domain-containing protein 1 (Saccharomyces cerevisiae (strain ATCC 204508 / S288c) (Baker's yeast)) (P32657 whole entry, the tested form may be a part): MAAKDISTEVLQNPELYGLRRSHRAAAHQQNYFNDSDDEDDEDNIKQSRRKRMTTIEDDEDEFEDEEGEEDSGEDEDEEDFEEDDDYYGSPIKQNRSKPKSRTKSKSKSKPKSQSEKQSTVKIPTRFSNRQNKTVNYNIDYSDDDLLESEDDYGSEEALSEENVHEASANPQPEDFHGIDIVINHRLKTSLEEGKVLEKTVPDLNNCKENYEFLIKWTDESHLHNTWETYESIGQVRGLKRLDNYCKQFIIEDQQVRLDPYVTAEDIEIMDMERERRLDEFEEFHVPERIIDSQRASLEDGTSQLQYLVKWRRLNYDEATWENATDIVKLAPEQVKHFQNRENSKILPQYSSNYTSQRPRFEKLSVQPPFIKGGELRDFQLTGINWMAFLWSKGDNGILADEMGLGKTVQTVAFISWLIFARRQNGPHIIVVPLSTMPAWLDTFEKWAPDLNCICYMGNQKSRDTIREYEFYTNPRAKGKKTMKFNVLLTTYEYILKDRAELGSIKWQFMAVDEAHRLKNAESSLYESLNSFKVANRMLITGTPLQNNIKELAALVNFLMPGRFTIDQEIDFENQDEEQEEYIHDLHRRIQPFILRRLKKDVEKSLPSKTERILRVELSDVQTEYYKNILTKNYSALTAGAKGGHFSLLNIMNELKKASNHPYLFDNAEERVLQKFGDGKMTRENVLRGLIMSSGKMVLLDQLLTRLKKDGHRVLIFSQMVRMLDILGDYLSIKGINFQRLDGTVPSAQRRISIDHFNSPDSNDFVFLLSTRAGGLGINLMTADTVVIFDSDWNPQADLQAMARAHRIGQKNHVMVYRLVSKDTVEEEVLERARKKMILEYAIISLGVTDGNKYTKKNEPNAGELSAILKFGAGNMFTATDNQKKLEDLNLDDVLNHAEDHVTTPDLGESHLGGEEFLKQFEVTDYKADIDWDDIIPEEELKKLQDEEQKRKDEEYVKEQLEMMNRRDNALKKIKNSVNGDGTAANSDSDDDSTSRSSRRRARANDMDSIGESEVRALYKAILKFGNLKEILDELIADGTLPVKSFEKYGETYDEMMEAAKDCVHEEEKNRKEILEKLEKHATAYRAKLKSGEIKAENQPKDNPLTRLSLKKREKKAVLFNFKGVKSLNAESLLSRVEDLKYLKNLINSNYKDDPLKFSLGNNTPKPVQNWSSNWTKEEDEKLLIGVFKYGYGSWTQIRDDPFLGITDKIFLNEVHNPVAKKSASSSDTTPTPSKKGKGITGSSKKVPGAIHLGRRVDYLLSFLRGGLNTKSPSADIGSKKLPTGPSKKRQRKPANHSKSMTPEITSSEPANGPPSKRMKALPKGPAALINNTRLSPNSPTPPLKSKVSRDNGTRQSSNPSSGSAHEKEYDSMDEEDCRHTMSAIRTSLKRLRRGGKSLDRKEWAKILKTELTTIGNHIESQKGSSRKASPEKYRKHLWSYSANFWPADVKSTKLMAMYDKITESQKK

Sequence of Protein translocase subunit SecA (Escherichia coli (strain K12)) (P10408 whole entry): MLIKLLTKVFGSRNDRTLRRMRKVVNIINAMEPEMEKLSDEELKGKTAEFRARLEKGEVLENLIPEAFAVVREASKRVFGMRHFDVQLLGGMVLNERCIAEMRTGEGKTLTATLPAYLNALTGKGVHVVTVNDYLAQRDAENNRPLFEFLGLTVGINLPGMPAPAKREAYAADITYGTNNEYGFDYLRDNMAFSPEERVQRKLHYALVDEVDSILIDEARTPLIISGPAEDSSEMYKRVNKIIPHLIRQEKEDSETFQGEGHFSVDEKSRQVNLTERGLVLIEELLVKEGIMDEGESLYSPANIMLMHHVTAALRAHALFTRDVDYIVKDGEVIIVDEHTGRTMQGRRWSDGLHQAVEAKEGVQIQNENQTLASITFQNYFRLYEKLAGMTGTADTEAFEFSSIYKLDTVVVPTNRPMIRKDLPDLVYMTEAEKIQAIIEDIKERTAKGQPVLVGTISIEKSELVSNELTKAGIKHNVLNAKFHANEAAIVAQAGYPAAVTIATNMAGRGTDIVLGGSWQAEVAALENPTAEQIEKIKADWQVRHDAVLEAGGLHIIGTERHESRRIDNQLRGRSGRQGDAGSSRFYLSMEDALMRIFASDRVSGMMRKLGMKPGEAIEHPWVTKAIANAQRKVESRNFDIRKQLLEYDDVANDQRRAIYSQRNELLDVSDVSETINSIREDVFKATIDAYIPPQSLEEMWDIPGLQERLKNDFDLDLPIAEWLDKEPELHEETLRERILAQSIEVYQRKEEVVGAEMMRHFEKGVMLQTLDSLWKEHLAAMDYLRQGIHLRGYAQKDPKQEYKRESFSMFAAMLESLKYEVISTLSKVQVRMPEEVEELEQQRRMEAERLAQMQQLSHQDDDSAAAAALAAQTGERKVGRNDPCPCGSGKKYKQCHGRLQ
Sequence of Sialic acid-binding Ig-like lectin 9 (Homo sapiens) (Q9Y336 whole entry): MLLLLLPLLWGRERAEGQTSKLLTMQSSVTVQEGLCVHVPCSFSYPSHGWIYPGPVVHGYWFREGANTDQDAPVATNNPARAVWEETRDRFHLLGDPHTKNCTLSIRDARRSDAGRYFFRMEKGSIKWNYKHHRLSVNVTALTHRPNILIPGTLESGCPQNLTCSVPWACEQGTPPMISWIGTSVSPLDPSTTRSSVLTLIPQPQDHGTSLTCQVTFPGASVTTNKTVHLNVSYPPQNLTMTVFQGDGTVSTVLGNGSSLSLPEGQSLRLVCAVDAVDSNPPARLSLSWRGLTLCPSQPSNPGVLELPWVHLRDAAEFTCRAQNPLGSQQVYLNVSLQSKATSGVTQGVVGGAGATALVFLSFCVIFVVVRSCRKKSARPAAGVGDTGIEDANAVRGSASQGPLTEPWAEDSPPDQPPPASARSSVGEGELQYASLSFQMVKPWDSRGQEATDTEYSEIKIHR

| Compound | Percent Effect [1] | Percent Effect [2] | Percent Effect [3] | Percent Effect [4] | Percent Effect (Trypanosoma cruzi) | Percent Effect [5] | Percent Effect [6] | Percent Effect (Homo sapiens) | Percent Effect [7] | Percent Effect [8] | Percent Effect [9] |
| --- | --- | --- | --- | --- | --- | --- | --- | --- | --- | --- | --- |
| Cc1noc(CN2CCN(CC(C)O)CC2)n1 (stereo unspecified) | -0.907% | 8.11% | -4.38% | 4.09% | 0.195% | 1.25% | 9.21% | -0.0675% | 6.93% | 8.54% | -4.47% |
| CCS(=O)(=O)c1ccc(N2CCC(NC(C)=O)CC2)cc1 | -5.48% | 2.67% | 0.562% | -0.234% | -3.21% | -1.04% | 14.8% | 24.6% | 2.73% | 8.64% | -7.72% |
| Cn1cc(NC(=O)Cn2c(CS(C)(=O)=O)nc3ccccc32)cn1 | -2.27% | 7.89% | 3.88% | 2.76% | 0.0974% | -1.18% | 12.6% | -13.6% | 3.19% | 13% | -3.67% |
| c1ccc(-c2noc(CN3CCC(c4ccn[nH]4)CC3)n2)cc1 | 1.64% | -8.11% | -9.82% | 9.87% | 3.09% | 26.2% | 21.9% | -10.4% | 4.76% | 14.6% | -1.3% |
| Cc1nc(CN2CCC3(CCN(c4ncc(F)cn4)C3)C2=O)cs1 (stereo unspecified) | 1.42% | 15.6% | 4.16% | -14.7% | -3.25% | 9.68% | 21.4% | 6.2% | 6.35% | 11.5% | -9.48% |
| O=C(NCc1ccccn1)Nc1cc(C(F)(F)F)c[nH]c1=O | -6.27% | 5.41% | -7.01% | 23.6% | 4.74% | 4.25% | 4.67% | 2.58% | 3.96% | 18.3% | -8.44% |
| O=C(C1CCC1)N1CCN(c2snc3ccccc23)CC1 | -4.56% | 1.27% | 21% | -7.26% | -0.718% | 9.25% | 5.83% | 25.3% | -4.17% | -12.7% | -2% |
| O=C(Cc1ccc(F)cc1)N1CCn2cc(Cn3cccn3)nc2C1 | -3.25% | 10.8% | 5.39% | -3.22% | -1.66% | 6.69% | 8.12% | -1.16% | 5.41% | 20.5% | 0.365% |
| O=C(c1ccnnc1)N1C[C@H](Oc2cccnc2)[C@H]2OCCC[C@H]21 | -5.64% | 0% | -1.06% | -4.69% | 0.781% | -0.417% | 4.65% | -14.6% | 11.9% | 15.8% | -3.24% |
| Cc1nc([C@@H]2C[C@@H]3CCN(C(=O)c4occc4C)C[C@H]3O2)no1 | -6.42% | 0% | 6.51% | 3.94% | -1.74% | -52.1% | 4.1% | 7.9% | -1.04% | -5% | -4.87% |
| CS(=O)(=O)N1CCCN(C(=O)c2ccc(Cn3ccccc3=O)o2)CC1 | 0.345% | 10.8% | -1.54% | -9.12% | -8.45% | 2.77% | 5.03% | 12.3% | 6.93% | 15.8% | -7.1% |
